Results as given in ChEMBL document CHEMBL1157539, “Thousands of chemical starting points for antimalarial lead identification” (Nature, 2010).

Columns and labels:
Type in all cases: functional
Plasmodium falciparum [1] = assay: GSK_TCMDC: Inhibition of Plasmodium falciparum 3D7 in whole red blood cells, using parasite LDH activity as an index of growth. Test compounds present at 2uM
Plasmodium falciparum [2] = assay: GSK_TCMDC: Inhibition of Plasmodium falciparum Dd2 in whole red blood cells, using parasite LDH activity as an index of growth. Test compounds present at 2uM
HepG2 = assay: GSK_TCMDC: Percent inhibition of human HepG2 cell line. Test compounds present at 10uM.

| Structure (SMILES) | Inhibition (Plasmodium falciparum [1]) [%] | Inhibition (Plasmodium falciparum [2]) [%] | Inhibition (HepG2) [%] |
| --- | --- | --- | --- |
| Cl.Clc1ccc2c(NCCc3ccccc3)ccnc2c1 | 93 | 99 | 31 |
| COc1ccc2nc3cc(Cl)ccc3c(Nc3ccc(O)c(CN4CC5CCC(CC5)C4)c3)c2c1.Cl | 100 | 100 | 17 |
| CC(C)Nc1cc(C(=O)N[C@@H](Cc2ccccc2)[C@H](O)CNC(C)(C)c2cccc(C(F)(F)F)c2)cc(N2CCCCS2(=O)=O)c1.O=CO | 98 | 98 | 9 |
| COc1cc(C(=O)Nc2cccc(-c3nc4ccccc4[nH]3)c2)cc(OC)c1OC | 99 | 41 | 25 |
| CC(C)CCN1CCC(Oc2ccc(NC(=O)c3ccc4ncccc4c3)cc2Cl)C1.O=C(O)C(F)(F)F (stereo not drawn) | 95 | 14 | 33 |
| Cc1nc2nc(N)nc(N)c2c(C)c1Cc1cccc(C#N)c1.Cl | 97 | 1 | 64 |
| CN1CCCC(OC(=O)c2ccccc2)C1 (stereo not drawn) | 100 | 0 | 4 |
| O=C(O)C(F)(F)F.O=S(=O)(NCCN1CCCC1)c1cccc(-c2cccc(CNCc3ccc(F)cc3)c2)c1 | 99 | 73 | 41 |
| O=C(NCc1ccc(Cl)c(Cl)c1)c1ccc(-c2nc3ccc(Cl)cc3[nH]2)cc1 | 96 | 22 | 20 |
| Cc1noc(C)c1-c1ccc2c(Nc3ccccc3C(C)(C)C)c(C(=O)NCc3ccc(C(F)(F)F)cc3)cnc2c1.Cl | 99 | 50 | 30 |
| O=S(=O)(c1ccc(OC(F)(F)F)cc1)C1CC2CCC(C1)N2S(=O)(=O)c1ccc(Cl)c(C(F)(F)F)c1 (stereo not drawn) | 100 | 95 | 1 |
| COc1ccc(Oc2ccc(-c3c(C)[nH]c(C)c(Cl)c3=O)cc2)cc1 | 97 | 97 | 0 |
| Cc1nc2nc(N)nc(N)c2c(C)c1Cc1cccc(C(F)(F)F)c1.Cl | 89 | 23 | 65 |
| Cc1cc(N2CCC(NS(=O)(=O)c3ccc(F)cc3)CC2)nc(Nc2cccc(C#N)c2)n1.O=C(O)C(F)(F)F | 97 | 65 | 20 |
| O=C(Nc1cccc(-c2cccc(F)c2)c1)C1CCN(Cc2ccc(O)cc2)CC1 | 87 | 2 | 13 |
| COc1ccc2ncc(C#N)c(CCN3CCC(NCc4ccc5c(c4)NC(=O)CO5)CC3)c2c1.Cl | 99 | 43 | 25 |

| Structure (SMILES) | Inhibition (Plasmodium falciparum [1]) [%] | Inhibition (Plasmodium falciparum [2]) [%] | Inhibition (HepG2) [%] |
| --- | --- | --- | --- |
| COc1ccc(CNC2CCN(C)CC2)cc1-c1ccc(S(=O)(=O)NCc2ccccc2)cc1.O=C(O)C(F)(F)F | 100 | 99 | 56 |
| CCN1CCC(NCc2ccc(-c3ccc(Cl)s3)cc2)CC1 | 96 | 23 | 42 |
| CC(C)Cc1c(O)nc(SCCN2CCOCC2)[nH]c1=O.Cl | 88 | 0 | 19 |
| CN1CCN(c2ccc(Nc3ncc(Cl)c(Nc4cccnc4C(N)=O)n3)cc2)CC1.Cl | 95 | 97 | 99 |
| O=C(NC1CCCCC1)N(Cc1cccc(-c2ccc(CNCc3ccc4c(c3)OCO4)cc2)c1)C1CCN(Cc2ccccc2)CC1.O=C(O)C(F)(F)F | 92 | 59 | 13 |
| COc1ccc2[nH]c(C(=O)Nc3cccc(-c4ccc(CN(C)C)cc4)c3)cc2c1 | 100 | 34 | 23 |
| CC(C)NC(=O)c1cccc(-c2ccc(OCCN3CCCC3c3cc4ccccc4[nH]3)cc2)c1 (stereo not drawn) | 100 | 34 | 25 |
| CC(C)Sc1ccc(Cl)cc1CON1C(=N)N=C(N)NC1(C)C.Cl | 93 | 90 | 66 |
| CCCNC(=O)CN1CN(c2ccccc2)C2(CCN(C(=O)c3ccc(C(C)(C)C)cc3)CC2)C1=O | 99 | 98 | 0 |
| O=C(/C=C/c1c(Cl)cccc1Cl)NC1CCC(CN2CCC(c3c[nH]c4ccncc34)CC2)CC1 (stereo not drawn) | 99 | 100 | 78 |
| N=C(N)NN=CC(=O)Nc1ccc(Cl)cc1.O=S(=O)(O)O | 100 | 2 | 5 |
| O=S(=O)(Nc1cccc(CCN2CCCCC2CCN2CCCC2)c1)c1ccc(-c2ccccc2)cc1 (stereo not drawn) | 99 | 5 | 31 |
| c1ccc(Oc2ccc(Nc3ccnc4cc(-c5ccc(CNCCN6CCOCC6)o5)ccc34)cc2)nc1 | 100 | 100 | 0 |
| Cc1onc(-c2c(Cl)cccc2Cl)c1C(=O)N1CCc2cc3nccc(N4CCN5CCC[C@H]5C4)c3cc21 | 100 | 58 | 3 |
| FC(F)(F)c1ccc2[nH]c(-c3cccc(-c4cccc(CNCCc5ccncc5)c4)c3)nc2c1.O=C(O)C(F)(F)F | 99 | 97 | 31 |
